Experimental data as given in PubChem BioAssay AID1159580 (chemical genetic matrix, 2015).
Out of some 5,500 compounds screened, about 2,000 (36%) were called active. About 18% were inconclusive and are not listed. No stated cut-off is given here; in the data, active means normalized growth mostly below about 0.91 (no sharp cut-off); inconclusive means no clear call, values can overlap the other calls; inactive means mostly above about 0.92. The list shows a part of the results.

Assay: chemical genetic growth profiling, strain panel (AID 1159580);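 further: tested at 20 µM; growth read once vehicle control cultures reached saturation at 30 °C; 1 = growth at the plate median or of vehicle wells; lower values mean less growth of the strain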
Conditions: S. cerevisiae deletion strains, growth OD

Measured: normalized growth

COc1cc(C(=O)O)c2c(c1C)OC(=O)c1c(C)cc(O)c(C=O)c1O2
inactive: locus YBR021W, strain FUR4, active compounds read low 0.989 | locus YBR229C, strain ROT2, active compounds read low 0.997 | locus YCL029C, strain bik1, active compounds read low 1 | locus YDL035C, strain GPR1, active compounds read low 0.977 | locus YDL074C, strain BRE1, active compounds read low 0.943 | locus YDL101C, strain DUN1, active compounds read low 1 | locus YDL134C, strain PPH21, active compounds read low 0.986 | locus YDL185W, strain tfp1, active compounds read low 0.93 | locus YDL192W, strain arf1, active compounds read low 0.991 | locus YDR101C, strain arx1, active compounds read low 1.01 | locus YDR150W, strain NUM1, active compounds read low 0.997 | locus YDR162C, strain NBP2, active compounds read low 0.969 | locus YDR318W, strain mcm21, active compounds read low 1.01 | locus YDR388W, active compounds read low 0.986 | locus YDR502C, strain sam2, active compounds read low 1 | locus YEL061C, strain CIN8, active compounds read low 0.993 | locus YER110C, active compounds read low 0.969 | locus YER155C, strain BEM2, active compounds read low 1.02 | locus YER167W, strain BCK2, active compounds read low 1.01 | locus YGL078C, strain dbp3, active compounds read low 0.954 | locus YGL086W, strain mad1, active compounds read low 0.986 | locus YGL248W, strain PDE1, active compounds read low 1.01 | locus YGR135W, strain pre9, active compounds read low 0.988 | locus YGR252W, strain gcn5, active compounds read low 1.05 | locus YHR079C, strain IRE1 (second series), active compounds read low 0.988 | locus YHR094C, strain hxt1, active compounds read low 0.989 | locus YHR129C, strain ARP1, active compounds read low 1 | locus YHR200W, strain rpn10, active compounds read low 0.994 | locus YIL066C, strain RNR3, active compounds read low 0.998 | locus YIL073C, strain SPO22, active compounds read low 0.948 | locus YIR030C, strain dcg1, active compounds read low 0.983 | locus YJL095W, strain BCK1, active compounds read low 0.998 | locus YJL134W, strain LCB3, active compounds read low 0.996 | locus YJL168C, strain set2, active compounds read low 0.972 | locus YJL187C, strain SWE1 (second series), active compounds read low 0.969 | locus YKL009W, strain mrt4, active compounds read low 0.974 | locus YKR001C, strain vps1, active compounds read low 0.971 | locus YLR039C, strain RIC1, active compounds read low 0.929 | locus YLR058C, strain SHM2, active compounds read low 1.01 | locus YLR102C, strain apc9, active compounds read low 0.984 | locus YLR268W, strain sec22, active compounds read low 0.956 | locus YLR371W, strain rom2, active compounds read low 0.955 | locus YLR418C, strain cdc73, active compounds read low 0.939 | locus YML016C, strain PPZ1, active compounds read low 0.986 | locus YML032C, strain rad52, active compounds read low 0.996 | locus YML124C, strain tub3, active compounds read low 0.998 | locus YMR078C, strain ctf18, active compounds read low 0.975 | locus YMR223W, strain ubp8, active compounds read low 0.984 | locus YMR263W, strain SAP30, active compounds read low 0.991 | locus YMR307W, strain GAS1, active compounds read low 0.923 | locus YNL067W, strain RPL9B, active compounds read low 0.997 | locus YNL128W, strain TEP1, active compounds read low 0.955 | locus YNL233W, strain BNI4, active compounds read low 1.01 | locus YNL250W, strain rad50, active compounds read low 0.919 | locus YNL307C, strain MCK1, active compounds read low 0.989 | locus YNR052C, strain pop2, active compounds read low 0.978 | locus YOL012C, strain htz1 0.7 | locus YOL147C, strain pex11, active compounds read low 1.01 | locus YOR061W, strain CKA2, active compounds read low 0.999 | locus YOR069W, strain VPS5, active compounds read low 0.995 | locus YOR136W, strain idh2, active compounds read low 1.02 | locus YOR144C, strain elg1, active compounds read low 0.985 | locus YOR184W, strain ser1, active compounds read low 0.975 | locus YOR316C, strain cot1, active compounds read low 0.977 | locus YPL055C, strain LGE1, active compounds read low 0.973 | locus YPR119W, strain clb2, active compounds read low 0.977 | locus YPR141C, strain kar3, active compounds read low 0.942 | locus YPR163C, strain tif3, active compounds read low 0.985 | locus YPR167C, strain met16, active compounds read low 1.01 | strain wtn01, active compounds read low 0.987
active: locus YIL125W, strain kgd1, active compounds read low 0.927 | locus YKL068W, active compounds read low 0.928 | locus YKL085W, strain MDH1 (second series), active compounds read low 0.911 | locus YKL085W, strain MDH1, active compounds read low 0.911 | locus YNL271C, strain bni1, active compounds read low 0.917 | locus YNL298W, strain CLA4, active compounds read low 0.898
